# Source: PubChem BioAssay (National Center for Advancing Translational Sciences (NCATS))
# Most compounds without a hit are left out; they make up all but 19% or so of the library.
# IL1B secr inh: blocks inflammasome-driven IL-1 beta release; THP-1 LPS/ATP IL-1B secretion, AlphaLISA, 16 h; active compounds read low; activity change, % at 57.5 µM; 360,000 tested, 4.7% active; in the data active means activity change below about -50%; inconclusive means mostly about -30% to -49%
#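 Secreted IL-1B measured by AlphaLISA bead assay after 16 h compound exposure of THP-1 cells; compounds (final up to 57.5 uM) added 1 h before LPS (250 ng/mL) and ATP (1.25 mM) stimulation; lower signal means less secretion.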
# DT40 TDP1 CPT: DT40-hTDP1 cell growth loss with CPT; 420,000 tested, 12% active; AID 686979; Potency, µM (doses to about 46.2 µM), usual class: inhibitors; chicken DT40 Tdp1-/-;hTDP1 cells + 20 nM CPT, ATP luminescence, 48 h; further: nearly all actives have a fitted effect of over 55% in size
#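 Cell growth measured by CellTiter-Glo luminescence after a minimum 48 h, 37 C compound exposure with 20 nM CPT in Tdp1-knockout DT40 cells stably expressing hTDP1, seeded 400/well; qHTS titration format.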
# HT1080 IDH1KD tx: HT-1080 IDH1 knockdown cell toxicity (counter line); 360,000 tested, 2% active; HT-1080 IDH1 knockdown viability, ATP luminescence, 48 h; Potency, µM (titrated, usually from 46.1 µM), usual class: cytotoxic
#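 Knockdown cells (IDH1KD HT-1080) received compounds 2 h after plating at 750 cells/well and were kept 48 h at 37 °C in 5% FBS RPMI. A CellTiter-Glo luminescence read gave % activity for curve fitting.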
# HT1080NT lethal: kills 2HG-producing HT-1080-NT fibrosarcoma cells | HT-1080-NT fibrosarcoma viability, CellTiter-Glo ATP luminescence, 48 h | Potency, µM (doses to about 46.1 µM), most hits filed as cytotoxic | 360,000 tested, 1.6% active;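 further: NT is the 2HG producing partner of a matched IDH1 knockdown line; nearly all actives have a fitted effect of over 55% in size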
#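 Toxicity toward the 2HG-producing NT line was scored as %Activity, normalised to DMSO and no-cell wells, from CellTiter-Glo luminescence after 48 hours' treatment.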
# DT40 TDP1 no CPT: qHTS for Inhibitors of human tyrosyl-DNA phosphodiesterase 1 (TDP1): qHTS in cells in absence of CPT | Potency, µM (doses to about 46.2 µM), actives largely listed as inhibitors | DT40 Tdp1-/- hTDP1 cells, no CPT, ATP luminescence, 48 h | 420,000 tested, 15% active; further: nearly all actives have a fitted effect of over 55% in size
#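 Chicken DT40 Tdp1-/- cells stably complemented with human TDP1 were seeded at 400 cells/well with DMSO in place of 20 nM camptothecin. After compound pinning, cells grew at least 48 hr at 37 °C; viability read by CellTiter-Glo luminescence.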
# A number is an active result; . = inactive; ? = inconclusive; / = not tested or not shown; ! = not confirmed by another sample; [ ] = dose if it differs, or a comment. Unless noted, the call rests on the fitted dose curve; in most records, active means well fitted curve in the direction sought with a large enough effect; inconclusive means small, poorly fitted or top-dose-only effect, or another doubt; inactive means no such curve, though single readings can be large; an effect the other way counts as inactive or inconclusive.
SMILES,IL1B secr inh,DT40 TDP1 CPT,HT1080 IDH1KD tx,HT1080NT lethal,DT40 TDP1 no CPT
COC(=O)C1=C(c2ccccc2)C[C@@H]2CC[C@H]1N2C(=O)N1CCC(O)CC1,.,.,.,.,.
CCCCn1c(=O)c(C(=O)Nc2ccsc2C(=O)OC)c(O)c2ccccc21,.,21µM,.,.,5.2µM
CCC(C)C1NC(=O)C(C(C)=O)=C1O (configuration not stated),.,16µM,.,.,?
COc1cccc(C(c2nnnn2Cc2ccccc2)N2CCC(n3c(=O)[nH]c4ccccc43)CC2)c1OC (configuration not stated),.,2.6µM,?,21µM,3.3µM
CCC1(CC)C(=O)NC(=O)NC1=O,/,.,/,/,.
CCN1C[C@]2(COC(=O)c3ccccc3N3C(=O)C[C@H](C)C3=O)CC[C@H](OC)[C@@]34[C@@H]5C[C@H]6[C@H](OC)[C@H]5[C@](O)(C[C@@H]6OC)[C@@](O)([C@@H](OC)[C@@H]23)[C@@H]14,/,.,/,/,.
CCCCn1c(=O)c(C(=O)Nc2ccccc2F)c(O)c2ccccc21,.,.,.,.,?
Cc1c(N=Nc2c(O)n(C)c(=O)n(C)c2=O)c(=O)n(-c2ccccc2)n1C,.,.,.,.,.
COC(=O)C1=C(c2cc3ccccc3s2)C[C@@H]2CC[C@H]1N2C(=O)NC1CC1,.,?,.,.,15µM
CCOc1ccc([N+](=O)[O-])cc1CNCCc1ccccc1,.,.,.,.,.
C[C@@H](Cc1ccccc1)NCCC(c1ccccc1)c1ccccc1,/,?,/,/,6.4µM
CCCN[C@@H]1CCc2c(OC)cccc2[C@@H]1C,/,.,/,/,.
CCCCn1c(=O)c(C(=O)Nc2ccccc2N)c(O)c2ccccc21,.,?,.,.,23µM
c1ccc(CN2CCc3nc4ccccc4cc3C2)cc1,.,?,.,.,.
CC(C)NC(=O)N1Cc2cc(C(=O)NC3CCCCC3)nc(-c3cccc(-c4cccnc4)c3)c2[C@@H]1CCO,?,12µM,.,.,10µM
Cc1[nH]c2ccccc2c1CCN,.,.,.,.,?
COc1cc(C[C@@H](C)N)c(OC)cc1I,-64,?,.,.,?
N#Cc1ccccc1Cn1cc(C(=O)c2ccco2)c2ccccc21,.,.,.,.,?
COC(=O)C1=C(c2cc3ccccc3s2)C[C@@H]2CC[C@H]1N2C,.,.,.,.,.
Cc1nc2ccc(Cl)cc2c(=O)n1-c1ccccc1Cl,.,.,.,.,.
CCCCn1c(=O)c(C(=O)NC(C)c2ccccc2)c(O)c2ccccc21 (configuration not stated),.,?,.,.,?
O=C1NC(=O)C(=Cc2cccs2)C(=O)N1,.,18µM,.,.,16µM
COc1cccc(NC(=O)CN2CC(c3ccccc3)CC2=O)c1 (configuration not stated),.,.,.,.,.
COc1ccccc1CN1CC[C@@]2(CCCN(C(=O)Oc3ccccc3)C2)C1,/,.,/,/,?
Cc1ccc(-c2nnc(Nc3ccc(Br)cc3)c3ccccc23)cc1S(=O)(=O)NCc1nc2ccccc2[nH]1,/,?,/,/,23µM
SMILES,IL1B secr inh,DT40 TDP1 CPT,HT1080 IDH1KD tx,HT1080NT lethal,DT40 TDP1 no CPT
CCOC(=O)[C@]12Cc3ccccc3[C@H]1N(Cc1ccccc1)C(=O)c1cc(OC)ccc12,.,?,?,?,18µM
COC(=O)C1=C(c2cc3ccccc3s2)C[C@@H]2CC[C@H]1N2C(=O)NCC1CC1,.,?,.,.,16µM
Cc1c(C(=O)N2CCC3(CC2)OCCO3)sc2ncnc(N3CCc4ccccc4C3)c12,.,16µM,?,.,23µM
O=C1NC(=O)N(CC2CCCO2)C(=O)/C1=C/c1cccs1 (configuration not stated),.,?,.,.,?
CC1(C)CC(=O)C2=C(C1)OC(N)=C([N+](=O)[O-])C2c1ccc(C#N)s1 (configuration not stated),?,21µM,.,.,?
CCOC(=O)[C@]12Cc3cc(OC)c(OC)cc3[C@H]1N(Cc1ccccc1)C(=O)c1ccccc12,.,?,.,.,14µM
CCOC(=O)[C@]12Cc3cc(Cl)ccc3[C@H]1N(Cc1ccccc1)C(=O)c1cc(OC)ccc12,-113,4.6µM,13µM,15µM,5.8µM
C=CC[C@@H](CC(=O)N(CCO)Cc1ccccc1)C(=O)NC[C@H](OC(=O)[C@@H](CC=C)CC(=O)OC(C)(C)C)c1ccccc1,?,21µM,.,.,.
Cc1ccc(C)c(N2CCN(C(=O)CCS(=O)(=O)c3ccc4c(c3)oc(=O)n4C)CC2)c1,.,16µM,.,.,15µM!
CC(=O)c1cccc(NC(=O)c2cc3c(s2)-c2c(C)cccc2OC3)c1,/,?,/,/,16µM
CCOc1ccc(N2C(=O)/C(=C\c3cccs3)C(=O)NC2=S)cc1,-99,?,.,?,?
CS(=O)(=O)NNP(=O)(NNS(C)(=O)=O)NC(=O)c1ccccc1,.,.,.,.,.
COc1ccccc1-n1c(-c2ccc(C)cc2)nc2ccccc2c1=O,.,?,.,.,12µM
CCCCc1ccc(NC2=NCCCS2)cc1,.,.,.,?,?
O=C(CSC1c2ccccc2-c2ccccc21)N/N=C/c1ccc(C(=O)O)cc1,.,.,.,.,.
N#Cc1ccc(C(=O)N2CCN(c3nc4ccc(F)cc4s3)CC2)cc1,/,2.3µM,/,/,2.3µM
CC(N)CCCC(C)(C)O (configuration not stated),/,.,/,/,.
CCCN(CCC)[C@@H]1CCc2c(OC)cccc2[C@@H]1C,/,?,/,/,15µM
CC1=C[C@H](O)CC(C)(C)[C@H]1/C=C/C(C)=C/C=C/C(C)=C/C=C/C=C(C)/C=C/C=C(C)/C=C/C1=C(C)C[C@@H](O)CC1(C)C,/,.,/,/,?
CN1CCCN(C(=O)COc2ccc(F)cc2F)CC1,.,.,.,.,.
CC1CC(O)[C@]2(O)[C@]13CC(=O)OC[C@@]2(C)[C@@](C)(O)C(=O)C3 (some centres not stated),/,.,/,/,.
COc1cccc(NC(=O)CSC2=Nc3ccccc3C3=NC(CCC(=O)NCCc4ccccc4)C(=O)N23)c1 (configuration not stated),/,21µM,/,/,21µM
COC(=O)C1=C(c2cc3ccccc3s2)C[C@@H]2CC[C@H]1N2C(=O)NCc1ccc(C(F)(F)F)cc1,-52,?,?,?,18µM
CCCCCn1c(=O)c(C(=O)Nc2ccccc2N)c(O)c2ccccc21,.,?,.,.,21µM
CCC12CN3CC(CC)(CN(C1)C3c1c(C)[nH]c(=O)[nH]c1=O)C2=O (configuration not stated),/,.,/,/,.
